In assay [1] the target is Calcium and integrin-binding protein 1 (Homo sapiens) (UniProt Q99828). Nature of the assay: Primary qHTS for Identification of Calcium Integrin Binding Protein 1 (CIB1) Competitor (AID 1508620).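 Also: GST tagged CIB1 binding a fluorescein labelled alphaIIb integrin peptide tracer; top concentration of the series differs between compounds; % is scaled to controls: 0 for no effect and ±100 for the full control effect.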 The procedure, abridged: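 Fluorescence polarization competition: CIB1-GST (1 uM final) preincubated with compound 15 min at room temperature, then FITC-labeled alphaIIb peptide (100 nM final) added for another 15 min. Polarization read at Ex 480/Em 540.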
(In qHTS, concentration-response curves come from the screen itself.)

Assay [2] can be described thus: Primary qHTS for small molecule stabilizers of the endoplasmic reticulum resident proteome: Secreted ER Calcium Modulated Protein (SERCaMP) assay (AID 1508630). Also: % is scaled to controls: 0 for no effect and ±100 for the full control effect. The gist of the method: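 GLuc-SERCaMP-expressing SH-SY5Y cells, pretreated 16 h with compound, are challenged with thapsigargin to empty ER calcium stores; after 4 h, coelenterazine is added directly to the medium and luminescence is imaged.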

In another assay the target is Papain (Carica papaya) (UniProt P00784). Nature of the assay: Primary qHTS assay for inhibitors of the protease papain (AID 1645873).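 Also: papain turnover of Z-FR-AMC read as the AMC fluorescence gain over 10 min; series mostly up to about 50 µM; % is scaled to controls: 0 for no effect and ±100 for the full control effect.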
The nature of assay [3]: Primary qHTS for inhibitors of nuclear receptor binding SET domain protein 2 (NSD2) in an isogenic RCH-ACV NSD2 p.E1099K mutant (9B) (AID 1645876). Also: nearly all actives have a fitted effect of over 70% in size. Also: potency is read from the fitted curve at half-maximal effect. As to activity change, negative = viability loss: % is scaled to controls: 0 for no effect and ±100 for the full control effect.
A short description of assay [4]: Primary qHTS for inhibitors of nuclear receptor binding SET domain protein 2 (NSD2) in an RCH-ACV wild type WT cells (2C) (AID 1645877). Also: nearly all actives have a fitted effect of over 70% in size. Also: potency is read from the fitted curve at half-maximal effect.
Assay [5] is described as follows: A High-Content qHTS Against Drug Library for the Identification of Small Molecules that Inhibit DYT1 Early Onset Primary Dystonia-Associated Cell Pathology (AID 1645839; calls by dose curve; also: series mostly up to about 46 µM). The procedure, abridged: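 Readout: %pathology, the punctate EGFP-TorsinA distribution from imaging, as the primary channel and cell count as the toxicity counterscreen. HEK293 Flp-In cells expressing delE TorsinA were induced with tetracycline and treated with compound for 48 h.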

In assay [6] the target is Cytochrome P450 2D6 (Homo sapiens) (UniProt P10635). The experiment in a line: Cytochrome P450 family 2 subfamily D member 6 (CYP2D6) small molecule antagonists: luciferase biochemical (cell-free) qHTS assay (AID 1645840; active = well fitted curve in the direction sought with a large enough effect in the repeat runs; an effect the other way counts as inactive or inconclusive; also: series mostly up to about 57 µM; % is scaled to controls: 0 for no effect and ±100 for the full control effect; nearly all actives have a fitted effect of over 55% in size). The procedure, abridged:
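P450-Glo luminescent screen: recombinant CYP2D6 enzyme–proluciferin substrate mix preincubated with compound 10 min at room temperature, then NADPH regeneration added for 1 h at room temperature. Detection reagent added for 20 min; luciferin light read as relative luminescence units.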

Assay [7] addresses Cytochrome P450 2C9 (Homo sapiens) (UniProt P11712). The experiment in a line: Cytochrome P450 family 2 subfamily C member 9 (CYP2C9) small molecule antagonists: luciferase biochemical (cell-free) qHTS assay (AID 1645842; active = well fitted curve in the direction sought with a large enough effect in the repeat runs; an effect the other way counts as inactive or inconclusive; also: nearly all actives have a fitted effect of over 55% in size; also: potency is read from the fitted curve at half-maximal effect). The gist of the method:
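Luminescence, after 20 min with luciferin detection reagent, reflected CYP2C9 turnover during a 1 h NADPH-driven reaction at 37C. Enzyme-substrate mix contained 0.4% bovine serum albumin and was preincubated with compound 10 min at room temperature.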

The target of assay [8] is Cytochrome P450 3A4 (Homo sapiens) (UniProt P08684). Nature of the assay: Cytochrome P450 family 3 subfamily A member 4 (CYP3A4) small molecule antagonists: luciferase qHTS assay (AID 1645841; active = well fitted curve in the direction sought with a large enough effect in the repeat runs; an effect the other way counts as inactive or inconclusive; also: nearly all actives have a fitted effect of over 45% in size). The gist of the method: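 P450-Glo CYP3A4 enzyme with proluciferin substrate was preincubated with DMSO-dissolved compounds for 10 min at room temperature. NADPH regeneration solution started a 1 h reaction. Detection reagent stopped it, and luminescence was read after 20 min.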

Assay [9] deals with Rap guanine nucleotide exchange factor 3 (Homo sapiens) (UniProt O95398). Nature of the assay: Confirmatory qHTS for antagonist of cAMP-regulated guanine nucleotide exchange factor 3 (EPAC1) (AID 1645880). Also: nearly all actives have a fitted effect of over 55% in size. Also: potency is read from the fitted curve at half-maximal effect. The gist of the method:
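Nucleotide exchange uses 100 nM EPAC1, 250 nM RAP1B-BODIPY-GDP and 50 uM GDP, with compounds in a concentration-titration series. After 5 min at room temperature, fluorescence (480 nm ex/540 nm em) is read every 5 min for 30 min. Data are normalized to control ATA and DMSO.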

For assay [10] the target is unchanged. Nature of the assay: Confirmatory qHTS for agonist of cAMP-regulated guanine nucleotide exchange factor 3 (EPAC1) (AID 1645881).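 Also: EPAC1 catalysed release of BODIPY-GDP from Rap1B seen as fluorescence loss; 100% = effect of cAMP agonist control; nearly all actives have a fitted effect of over 75% in size.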
Assay [11] deals with Rap guanine nucleotide exchange factor 4 (Homo sapiens) (UniProt Q8WZA2). The experiment in a line: Confirmatory qHTS for agonist of cAMP-regulated guanine nucleotide exchange factor 4 (EPAC2) (AID 1645884).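 Also: nucleotide exchange releases bodipy-GDP from Rap1 and this lowers its fluorescence; % is scaled to controls: 0 for no effect and ±100 for the full control effect; nearly all actives have a fitted effect of over 65% in size.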
Assay [12] shares this target. The experiment in a line: Confirmatory qHTS for antagonist of cAMP-regulated guanine nucleotide exchange factor 4 (EPAC2) (AID 1645885). Also: nearly all actives have a fitted effect of over 25% in size. Also: potency is read from the fitted curve at half-maximal effect.
Assay [13] addresses Rap guanine nucleotide exchange factor 3 (Homo sapiens) (UniProt O95398). Nature of the assay: Counterscreen qHTS for antagonist of cAMP-regulated guanine nucleotide exchange factor 3 (EPAC1) (AID 1645888).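 Also: fluorescence loss as bound BODIPY-GDP is released from Rap1B; % of control where 0% means no effect.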 The gist of the method:
(§1)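 Measured: fluorescence of BODIPY-GDP bound to Rap1B, which falls as exchange proceeds. Conditions include 50 uM competing GDP, 5 and 30 min reads, and a later cAMP challenge for antagonist detection.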

For assay [14] the target is unchanged. Nature of the assay: Counterscreen qHTS for agonist of cAMP-regulated guanine nucleotide exchange factor 3 (EPAC1) (AID 1645889). Also: % of control where 0% means no effect; nearly all actives have a fitted effect of over 40% in size. The procedure, abridged: as §1
(Counterscreens check selectivity or assay interference.)

Where “and” joins values, the source holds several entries; their conditions need not be identical. Equal entries are not always repeated. Records with an inconclusive call do not appear. The source holds several records for some structures; these can differ, active in one and inactive in another. Calls of active or inactive are those of the source. Unless noted, calls follow the shape of the dose curve; as a rule, active = well fitted curve in the direction sought with a large enough effect; inconclusive = small, poorly fitted or top-dose-only effect, or another doubt; inactive = no such curve, though single readings can be large; an effect the other way counts as inactive or inconclusive.

Papain (Carica papaya), sequence (P00784 whole entry, looked up, the tested form may be a part): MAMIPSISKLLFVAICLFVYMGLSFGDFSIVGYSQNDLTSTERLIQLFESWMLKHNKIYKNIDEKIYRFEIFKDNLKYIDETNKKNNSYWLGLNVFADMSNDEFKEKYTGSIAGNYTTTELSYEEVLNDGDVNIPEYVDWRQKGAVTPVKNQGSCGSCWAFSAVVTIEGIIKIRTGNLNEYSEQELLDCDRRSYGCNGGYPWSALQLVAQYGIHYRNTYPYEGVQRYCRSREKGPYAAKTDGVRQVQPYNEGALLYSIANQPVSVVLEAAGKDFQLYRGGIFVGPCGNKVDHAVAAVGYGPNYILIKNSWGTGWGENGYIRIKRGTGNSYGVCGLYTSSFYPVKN
Cytochrome P450 2D6 (Homo sapiens), sequence (P10635 whole entry, looked up): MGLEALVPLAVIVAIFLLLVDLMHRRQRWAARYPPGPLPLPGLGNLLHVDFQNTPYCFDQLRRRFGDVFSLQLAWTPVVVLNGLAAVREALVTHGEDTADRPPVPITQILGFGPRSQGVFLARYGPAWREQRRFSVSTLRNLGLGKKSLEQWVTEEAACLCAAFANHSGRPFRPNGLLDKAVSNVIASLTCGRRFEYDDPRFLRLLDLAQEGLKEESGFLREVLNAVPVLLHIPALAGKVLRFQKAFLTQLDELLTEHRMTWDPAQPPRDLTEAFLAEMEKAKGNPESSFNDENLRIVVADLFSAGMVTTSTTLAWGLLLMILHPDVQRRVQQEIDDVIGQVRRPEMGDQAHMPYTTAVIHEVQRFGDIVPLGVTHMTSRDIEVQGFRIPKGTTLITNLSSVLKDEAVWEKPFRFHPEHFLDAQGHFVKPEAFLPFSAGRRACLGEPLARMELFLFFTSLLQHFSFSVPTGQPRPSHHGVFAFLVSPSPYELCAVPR
Cytochrome P450 2C9 (Homo sapiens), sequence (P11712 whole entry, looked up): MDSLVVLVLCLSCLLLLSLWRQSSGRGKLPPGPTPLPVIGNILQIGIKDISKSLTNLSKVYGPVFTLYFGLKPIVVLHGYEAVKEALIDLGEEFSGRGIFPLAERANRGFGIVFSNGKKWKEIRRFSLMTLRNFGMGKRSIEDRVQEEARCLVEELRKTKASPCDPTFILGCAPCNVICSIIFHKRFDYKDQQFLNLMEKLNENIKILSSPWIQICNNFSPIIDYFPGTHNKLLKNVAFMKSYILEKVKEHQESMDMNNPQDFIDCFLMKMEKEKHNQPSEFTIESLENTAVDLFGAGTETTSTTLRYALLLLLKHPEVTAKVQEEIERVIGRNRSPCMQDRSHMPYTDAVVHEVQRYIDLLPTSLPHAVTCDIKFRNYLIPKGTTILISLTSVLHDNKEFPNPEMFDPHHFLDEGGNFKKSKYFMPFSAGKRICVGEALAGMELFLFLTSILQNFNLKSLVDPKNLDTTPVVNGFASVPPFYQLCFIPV
Rap guanine nucleotide exchange factor 3 (Homo sapiens), sequence (O95398 whole entry, looked up): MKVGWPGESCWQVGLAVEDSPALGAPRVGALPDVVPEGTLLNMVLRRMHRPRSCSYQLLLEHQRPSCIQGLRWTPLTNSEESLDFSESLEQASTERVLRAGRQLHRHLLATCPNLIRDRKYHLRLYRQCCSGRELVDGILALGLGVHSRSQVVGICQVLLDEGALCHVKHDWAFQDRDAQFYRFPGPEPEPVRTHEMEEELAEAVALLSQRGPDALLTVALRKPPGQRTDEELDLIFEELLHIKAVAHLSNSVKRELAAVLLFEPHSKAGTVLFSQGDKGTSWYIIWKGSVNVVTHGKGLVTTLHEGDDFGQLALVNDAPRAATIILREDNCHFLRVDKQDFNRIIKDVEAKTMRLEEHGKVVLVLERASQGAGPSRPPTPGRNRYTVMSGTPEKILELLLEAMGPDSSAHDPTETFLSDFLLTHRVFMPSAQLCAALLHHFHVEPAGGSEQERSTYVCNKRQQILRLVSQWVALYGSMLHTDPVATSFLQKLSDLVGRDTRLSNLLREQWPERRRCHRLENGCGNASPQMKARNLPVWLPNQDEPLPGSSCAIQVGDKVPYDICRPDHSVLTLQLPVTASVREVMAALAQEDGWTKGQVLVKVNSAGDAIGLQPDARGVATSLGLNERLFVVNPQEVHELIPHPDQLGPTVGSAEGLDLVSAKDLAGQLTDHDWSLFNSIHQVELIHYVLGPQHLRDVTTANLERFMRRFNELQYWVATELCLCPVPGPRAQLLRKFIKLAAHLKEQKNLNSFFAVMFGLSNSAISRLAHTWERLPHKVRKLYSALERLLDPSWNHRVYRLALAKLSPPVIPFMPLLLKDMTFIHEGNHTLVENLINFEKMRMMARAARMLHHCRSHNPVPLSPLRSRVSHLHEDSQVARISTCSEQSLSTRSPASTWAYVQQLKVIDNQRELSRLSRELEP
Rap guanine nucleotide exchange factor 4 (Homo sapiens), sequence (Q8WZA2 whole entry, looked up): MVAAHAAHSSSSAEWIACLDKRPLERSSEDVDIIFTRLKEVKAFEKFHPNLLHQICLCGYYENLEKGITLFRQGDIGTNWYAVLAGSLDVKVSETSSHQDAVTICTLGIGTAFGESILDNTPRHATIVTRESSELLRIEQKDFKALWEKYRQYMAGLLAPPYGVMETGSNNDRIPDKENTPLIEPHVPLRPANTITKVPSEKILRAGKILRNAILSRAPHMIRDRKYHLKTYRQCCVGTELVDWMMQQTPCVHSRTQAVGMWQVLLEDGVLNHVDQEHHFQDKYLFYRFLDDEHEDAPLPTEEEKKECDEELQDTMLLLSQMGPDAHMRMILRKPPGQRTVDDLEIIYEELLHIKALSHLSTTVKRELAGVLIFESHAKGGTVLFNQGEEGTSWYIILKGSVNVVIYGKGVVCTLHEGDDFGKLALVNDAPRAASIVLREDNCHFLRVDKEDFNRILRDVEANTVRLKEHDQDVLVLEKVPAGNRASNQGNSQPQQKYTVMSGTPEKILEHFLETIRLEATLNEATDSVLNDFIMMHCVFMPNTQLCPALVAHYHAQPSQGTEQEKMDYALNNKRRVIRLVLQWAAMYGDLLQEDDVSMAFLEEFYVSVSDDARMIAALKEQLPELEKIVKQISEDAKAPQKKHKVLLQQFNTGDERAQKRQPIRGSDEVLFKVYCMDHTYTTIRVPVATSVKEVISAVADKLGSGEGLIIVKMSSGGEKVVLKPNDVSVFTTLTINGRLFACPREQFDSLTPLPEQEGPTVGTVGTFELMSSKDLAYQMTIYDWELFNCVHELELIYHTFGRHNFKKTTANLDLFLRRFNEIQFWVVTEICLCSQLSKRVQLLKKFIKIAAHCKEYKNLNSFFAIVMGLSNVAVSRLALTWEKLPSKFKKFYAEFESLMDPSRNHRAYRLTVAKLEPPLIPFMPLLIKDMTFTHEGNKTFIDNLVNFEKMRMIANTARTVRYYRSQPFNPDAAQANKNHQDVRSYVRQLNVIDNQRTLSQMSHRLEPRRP
Cytochrome P450 3A4 (Homo sapiens), sequence (P08684 whole entry, looked up): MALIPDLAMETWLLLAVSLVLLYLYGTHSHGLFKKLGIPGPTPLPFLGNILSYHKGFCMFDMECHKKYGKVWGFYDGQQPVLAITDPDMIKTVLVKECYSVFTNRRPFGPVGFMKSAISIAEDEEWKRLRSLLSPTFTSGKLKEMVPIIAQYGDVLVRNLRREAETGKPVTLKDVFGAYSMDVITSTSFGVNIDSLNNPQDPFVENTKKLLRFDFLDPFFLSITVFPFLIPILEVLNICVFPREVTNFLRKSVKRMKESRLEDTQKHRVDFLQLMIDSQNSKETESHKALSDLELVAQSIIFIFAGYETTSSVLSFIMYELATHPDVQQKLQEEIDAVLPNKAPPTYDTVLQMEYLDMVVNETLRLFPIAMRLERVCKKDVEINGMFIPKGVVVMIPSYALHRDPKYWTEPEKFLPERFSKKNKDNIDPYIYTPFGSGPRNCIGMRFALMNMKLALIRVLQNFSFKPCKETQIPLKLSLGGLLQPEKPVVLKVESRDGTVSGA
Calcium and integrin-binding protein 1 (Homo sapiens), sequence (Q99828 whole entry, looked up): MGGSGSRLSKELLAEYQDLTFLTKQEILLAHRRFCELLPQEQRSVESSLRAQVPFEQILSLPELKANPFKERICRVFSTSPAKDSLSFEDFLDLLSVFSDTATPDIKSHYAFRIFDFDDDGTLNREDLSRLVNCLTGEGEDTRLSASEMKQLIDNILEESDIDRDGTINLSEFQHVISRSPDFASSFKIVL

`O=C1c2ccccc2-c2n[nH]c3cccc1c23`: the Potency entry (in assay [1]; in [2]; with Papain (Carica papaya)) was “inactive” throughout. Also, the Potency is 11.8 µM (active) and 14.6 µM (active) in assay [3]; 13.2 µM (active) and 14.6 µM (active) in assay [4].
Consider `Oc1ccc2ccccc2c1SSc1c(O)ccc2ccccc12`, for which the Potency in assay [3] was 23.5 µM (active) and 16.4 µM (active).
Turning to `O=C(NCCO[N+](=O)[O-])c1cccnc1`, the Potency result in [1], in assay [5], in assay [6], in assay [7], in assay [3] and in [4] was “inactive” in each case.
For `C[Se]CCC(N)C(=O)O` (stereo not drawn), the Potency entry in [1], in assay [2], in assay [3] and in [4] was “inactive” each time.
Take `O=C1CCc2ccc(OCCCCN3CCN(c4cccc(Cl)c4Cl)CC3)cc2N1`: the Potency result in assay [1], in assay [2] and in assay [3] was “inactive” each time.
As for `CCC1=C(C)CN(C(=O)NCCc2ccc(S(=O)(=O)NC(=O)NC3CCC(C)CC3)cc2)C1=O` (stereo not drawn), the Potency entry in assay [1], in [2], in [6] and in [3] was “inactive” each time.
`CC(C)(S)[C@@H](N)C(=O)O`: in assay [1], the Potency result is “inactive”. In addition, the outcome in [3] and in [4] was “inactive [at 4.96 µM]” in each case.
On to `CCCc1cc(=O)[nH]c(=S)[nH]1`, for which the Potency entry in assay [2], in assay [5], in assay [6], in assay [7], in assay [3] and in assay [4] was “inactive” throughout.
On to `CC(=O)O[C@H]1C(=O)[C@@]2(C)C([C@H](OC(=O)c3ccccc3)[C@]3(O)C[C@H](OC(=O)[C@H](O)[C@@H](NC(=O)c4ccccc4)c4ccccc4)C(C)=C1C3(C)C)[C@]1(OC(C)=O)CO[C@@H]1C[C@@H]2O` (stereo partly drawn), for which the Potency entry in assay [1] and in [2] was “inactive” in each case. For the same compound, the Potency in assay [3] was 4.5 nM (active) and 5.9 nM (active); in assay [4], 5.1 nM (active) and 5.9 nM (active).
With `CCCCCCCCCCCCCCCCCCCCCCO`, the Potency entry in assay [1], in [2], in assay [3] and in assay [4] was “inactive” in each case.
For `CCCS(=O)c1ccc2nc(NC(=O)OC)[nH]c2c1` (stereo not drawn), the Potency result in assay [1], in assay [2] and in [7] was “inactive” each time. Further, in assay [8], the compound was called inactive. Further, the Potency is 4.22 µM (active) and 8.17 µM (active) in assay [3]; 2.66 µM (active) and 18.6 µM (active) and 4.09 µM (active) in [4].
With `CC(C)c1ccc2c(c1)c(SC(C)(C)C)c(CC(C)(C)C(=O)O)n2Cc1ccc(Cl)cc1`, the Potency result (in [1]; in [2]; in the assay with Papain (Carica papaya); in [3]; in assay [4]) was “inactive” each time. Moreover, the Potency result is “inactive and 30.1 µM (active) and 35.2 µM (active)” in assay [9]; “inactive and 19 µM (active) and 27.8 µM (active)” in [12]. Moreover, the outcome in [10], in assay [11], in assay [13] and in assay [14] was inactive.
Take `COc1c2occc2cc2ccc(=O)oc12`: the Potency result in assay [1] and in [5] was “inactive” in each case. Besides, the Potency in assay [7] was 3.89 µM (active).
Take `CC(=O)NC[C@H]1CN(c2ccc(N3CCOCC3)c(F)c2)C(=O)O1`: the Potency entry (in assay [2]; in assay [6]; in the assay with Papain (Carica papaya); in assay [3]; in assay [4]) was “inactive” throughout. The outcome in assay [8] was inactive.
Take `O=C(NCC1CCCCN1)c1cc(OCC(F)(F)F)ccc1OCC(F)(F)F` (stereo not drawn): the Potency entry in assay [1], in [5], in assay [7], in assay [3] and in [4] was “inactive” in each case.
With `Cc1ccc(S(=O)(=O)NC(=O)NN2CC3CCCC3C2)cc1` (stereo not drawn), the Potency result in assay [1], in assay [5], in [6], in assay [7], in assay [3] and in assay [4] was “inactive” in each case.
In the case of `Cc1nc(-c2ccc(OCC(C)C)c(C#N)c2)sc1C(=O)O`, the Potency result in assay [1], in assay [2], in assay [6], in assay [3] and in assay [4] was “inactive” each time.
As for `O=P(O)(O)C(O)(Cn1ccnc1)P(=O)(O)O`, the Potency entry in [1] and in assay [2] was “inactive” in each case. In addition, in assay [3], the activity change, negative = viability loss is 6% [at 4.96 µM] (inactive). Also, the outcome in assay [4] was “inactive [at 4.96 µM]”.
As to `CS(=O)(=O)OCCCCOS(C)(=O)=O`, the Potency result in assay [1], in assay [5], in assay [6], in assay [7], in assay [3] and in [4] was “inactive” each time. Further, the outcome in assay [8] was inactive.

Values taken from PubChem BioAssay (NCATS).
